For some assays here: Potency and affinity values are given separately.
What was measured:
Parameters in all cases: scale not given: direction of the effect not stated beside the values
[1] = target: Protein translocase subunit SecA (Escherichia coli (strain K12)) (UniProt P10408); assay: Assay to Identify E. coli SecA ATPase Inhibitors; type: functional; conditions: 30 µM
[2] = target: T1, Ubiquitin-activating enzyme e1, putative (Leishmania donovani (strain BPK282A1)) (UniProt E9BSI1); assay: Leishmania donovani Ubiquitin Activating Enzyme (LdE1); type: functional; conditions: 30 µM
T1 sequence (whole entry): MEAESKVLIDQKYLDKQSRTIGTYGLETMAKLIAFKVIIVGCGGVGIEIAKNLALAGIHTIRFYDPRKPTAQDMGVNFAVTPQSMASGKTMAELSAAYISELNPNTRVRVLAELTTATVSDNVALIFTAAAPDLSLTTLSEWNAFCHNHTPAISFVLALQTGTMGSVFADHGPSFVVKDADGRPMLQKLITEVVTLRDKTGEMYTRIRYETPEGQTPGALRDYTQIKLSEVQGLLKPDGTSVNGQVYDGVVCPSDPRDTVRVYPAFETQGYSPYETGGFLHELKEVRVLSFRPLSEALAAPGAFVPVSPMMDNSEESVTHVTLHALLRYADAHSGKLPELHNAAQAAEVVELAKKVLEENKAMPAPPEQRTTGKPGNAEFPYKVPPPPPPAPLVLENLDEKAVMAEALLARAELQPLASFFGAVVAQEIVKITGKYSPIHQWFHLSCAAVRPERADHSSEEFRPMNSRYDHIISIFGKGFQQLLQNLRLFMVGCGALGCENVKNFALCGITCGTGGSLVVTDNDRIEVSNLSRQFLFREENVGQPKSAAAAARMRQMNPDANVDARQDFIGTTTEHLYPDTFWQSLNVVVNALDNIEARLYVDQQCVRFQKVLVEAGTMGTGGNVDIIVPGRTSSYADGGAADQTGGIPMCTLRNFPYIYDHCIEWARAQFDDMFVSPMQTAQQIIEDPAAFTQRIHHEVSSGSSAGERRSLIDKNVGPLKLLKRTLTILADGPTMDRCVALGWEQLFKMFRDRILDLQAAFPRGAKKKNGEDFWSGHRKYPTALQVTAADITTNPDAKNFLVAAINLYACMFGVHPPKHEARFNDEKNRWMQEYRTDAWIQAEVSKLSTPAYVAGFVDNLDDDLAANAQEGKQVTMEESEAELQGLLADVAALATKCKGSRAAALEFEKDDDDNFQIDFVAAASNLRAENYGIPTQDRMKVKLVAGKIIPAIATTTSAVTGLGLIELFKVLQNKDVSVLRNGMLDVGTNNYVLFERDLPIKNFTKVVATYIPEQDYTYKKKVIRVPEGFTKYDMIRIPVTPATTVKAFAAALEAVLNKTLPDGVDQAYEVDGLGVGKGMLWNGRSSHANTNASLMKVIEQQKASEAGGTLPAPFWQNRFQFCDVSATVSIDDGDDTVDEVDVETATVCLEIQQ

[3] = target: AMP-activated protein kinase, AMPK (Homo sapiens) (UniProt P54646+O43741+P54619+Q9UGJ0+Q9Y478+Q13131+Q9UGI9); assay: AMP-dependent Kinase enzyme assay. An in vitro enzyme assay that detects ADP turnover that is directly proportional to AMPK activity. This uses naive AMPK that is activated during the assay with MK-8722; type: functional; conditions: 30 µM
[4] = target: Sialic acid-binding Ig-like lectin 9 (Homo sapiens) (UniProt Q9Y336); assay: Hs-Siglec9 ALPHAscreen SOP 20170721; conditions: 10 µM
Sequence of Sialic acid-binding Ig-like lectin 9 (Homo sapiens) (Q9Y336 whole entry): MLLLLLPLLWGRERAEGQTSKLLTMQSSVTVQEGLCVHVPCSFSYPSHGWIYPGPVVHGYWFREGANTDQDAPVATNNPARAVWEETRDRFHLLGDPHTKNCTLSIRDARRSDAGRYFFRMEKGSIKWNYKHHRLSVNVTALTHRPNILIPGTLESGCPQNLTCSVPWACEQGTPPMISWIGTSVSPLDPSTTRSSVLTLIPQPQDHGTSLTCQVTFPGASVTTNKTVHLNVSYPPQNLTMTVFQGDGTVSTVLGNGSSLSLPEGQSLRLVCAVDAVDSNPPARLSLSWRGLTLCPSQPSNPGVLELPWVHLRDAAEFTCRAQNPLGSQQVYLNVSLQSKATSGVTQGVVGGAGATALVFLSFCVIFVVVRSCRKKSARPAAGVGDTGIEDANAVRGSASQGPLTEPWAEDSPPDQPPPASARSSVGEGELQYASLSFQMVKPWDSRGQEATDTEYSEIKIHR

Trypanosoma cruzi = assay: Trypanosoma cruzi phosphomannomutase and mannose-1-phosphate guanylyltransferase assay; type: functional; conditions: 10 µM
[5] = target: T2, Arginase-2, mitochondrial (Homo sapiens) (UniProt P78540); assay: in vitro enzyme assay to detect the production of urea directly proportional to the activity of Arginase II; type: functional; conditions: 33.3 µM; note: in the data most compounds retested in dose-response had high values
T2 sequence (whole entry): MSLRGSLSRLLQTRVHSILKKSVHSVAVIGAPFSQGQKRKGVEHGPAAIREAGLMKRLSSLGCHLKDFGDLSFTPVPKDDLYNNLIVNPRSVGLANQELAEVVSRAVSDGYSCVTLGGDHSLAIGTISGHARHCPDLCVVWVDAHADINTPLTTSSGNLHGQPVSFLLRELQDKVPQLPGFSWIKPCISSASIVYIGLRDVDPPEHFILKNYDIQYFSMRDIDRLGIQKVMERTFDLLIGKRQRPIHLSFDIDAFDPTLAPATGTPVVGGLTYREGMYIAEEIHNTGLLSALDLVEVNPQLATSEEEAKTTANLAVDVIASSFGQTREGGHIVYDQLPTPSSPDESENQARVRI

[6] = target: T3, Proteasome subunit beta (Trypanosoma cruzi) (UniProt O96673); assay: Trypanosoma cruzi proteasome chymotrypsin-like activity (TcProtChymo) assay.; note: in the data most compounds retested in dose-response had high values; type: functional; conditions: 9.37 µM
T3 sequence (whole entry): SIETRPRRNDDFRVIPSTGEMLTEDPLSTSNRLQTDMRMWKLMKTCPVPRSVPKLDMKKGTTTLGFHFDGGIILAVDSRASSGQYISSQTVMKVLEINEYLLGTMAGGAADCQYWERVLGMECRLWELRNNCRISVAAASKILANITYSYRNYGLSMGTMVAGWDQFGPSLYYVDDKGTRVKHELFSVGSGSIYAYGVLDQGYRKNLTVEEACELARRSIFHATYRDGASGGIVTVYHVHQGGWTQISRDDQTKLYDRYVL

Homo sapiens = species: Homo sapiens; assay: To identify inhibition of the IFN signalling (Jak-Stat) pathway via expression of an eGFP reporter gene under the control of an IFN-stimulated response element (ISRE) containing MxA promoter.; type: functional; conditions: 30 µM
[7] = target: T4, Tyrosyl-tRNA synthetase, putative (Trypanosoma cruzi (strain CL Brener)) (UniProt Q4DSP6); assay: Trypanosoma cruzi tyrosyl tRNA synthetase (TcYRS) _High Tyrosine SOP; type: functional; conditions: 30 µM; note: in the data most compounds retested in dose-response had high values
T4 sequence (whole entry): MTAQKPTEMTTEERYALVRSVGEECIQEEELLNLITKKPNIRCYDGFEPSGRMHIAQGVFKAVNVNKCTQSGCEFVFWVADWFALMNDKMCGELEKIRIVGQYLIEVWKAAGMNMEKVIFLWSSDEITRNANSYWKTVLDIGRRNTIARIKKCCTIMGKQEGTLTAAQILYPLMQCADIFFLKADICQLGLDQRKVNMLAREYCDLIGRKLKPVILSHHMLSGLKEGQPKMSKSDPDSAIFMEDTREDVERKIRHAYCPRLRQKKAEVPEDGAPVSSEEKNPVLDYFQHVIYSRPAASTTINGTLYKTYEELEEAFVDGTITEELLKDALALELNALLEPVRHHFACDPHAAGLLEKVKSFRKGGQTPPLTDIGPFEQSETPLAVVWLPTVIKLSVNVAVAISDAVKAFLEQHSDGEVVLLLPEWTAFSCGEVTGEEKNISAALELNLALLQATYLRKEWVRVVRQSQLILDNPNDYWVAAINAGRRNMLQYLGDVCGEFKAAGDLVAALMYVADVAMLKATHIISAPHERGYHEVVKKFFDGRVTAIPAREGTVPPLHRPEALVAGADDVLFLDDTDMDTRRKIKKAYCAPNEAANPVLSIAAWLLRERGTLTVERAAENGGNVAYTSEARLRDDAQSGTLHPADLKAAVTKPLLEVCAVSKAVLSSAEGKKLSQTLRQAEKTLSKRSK

[8] = target: T4, Tyrosyl-tRNA synthetase, putative (Trypanosoma cruzi (strain CL Brener)); assay: Trypanosoma cruzi tyrosyl tRNA synthetase (TcYRS) SOP; type: functional; conditions: 30 µM
[9] = target: Chromo domain-containing protein 1 (Saccharomyces cerevisiae (strain ATCC 204508 / S288c) (Baker's yeast)) (UniProt P32657); assay: ScCHD-1 Enzyme Inhibition Assay; type: functional; conditions: 30 µM; note: in the data most compounds retested in dose-response had high values
Sequence of Chromo domain-containing protein 1 (Saccharomyces cerevisiae (strain ATCC 204508 / S288c) (Baker's yeast)) (P32657 whole entry, the tested form may be a part): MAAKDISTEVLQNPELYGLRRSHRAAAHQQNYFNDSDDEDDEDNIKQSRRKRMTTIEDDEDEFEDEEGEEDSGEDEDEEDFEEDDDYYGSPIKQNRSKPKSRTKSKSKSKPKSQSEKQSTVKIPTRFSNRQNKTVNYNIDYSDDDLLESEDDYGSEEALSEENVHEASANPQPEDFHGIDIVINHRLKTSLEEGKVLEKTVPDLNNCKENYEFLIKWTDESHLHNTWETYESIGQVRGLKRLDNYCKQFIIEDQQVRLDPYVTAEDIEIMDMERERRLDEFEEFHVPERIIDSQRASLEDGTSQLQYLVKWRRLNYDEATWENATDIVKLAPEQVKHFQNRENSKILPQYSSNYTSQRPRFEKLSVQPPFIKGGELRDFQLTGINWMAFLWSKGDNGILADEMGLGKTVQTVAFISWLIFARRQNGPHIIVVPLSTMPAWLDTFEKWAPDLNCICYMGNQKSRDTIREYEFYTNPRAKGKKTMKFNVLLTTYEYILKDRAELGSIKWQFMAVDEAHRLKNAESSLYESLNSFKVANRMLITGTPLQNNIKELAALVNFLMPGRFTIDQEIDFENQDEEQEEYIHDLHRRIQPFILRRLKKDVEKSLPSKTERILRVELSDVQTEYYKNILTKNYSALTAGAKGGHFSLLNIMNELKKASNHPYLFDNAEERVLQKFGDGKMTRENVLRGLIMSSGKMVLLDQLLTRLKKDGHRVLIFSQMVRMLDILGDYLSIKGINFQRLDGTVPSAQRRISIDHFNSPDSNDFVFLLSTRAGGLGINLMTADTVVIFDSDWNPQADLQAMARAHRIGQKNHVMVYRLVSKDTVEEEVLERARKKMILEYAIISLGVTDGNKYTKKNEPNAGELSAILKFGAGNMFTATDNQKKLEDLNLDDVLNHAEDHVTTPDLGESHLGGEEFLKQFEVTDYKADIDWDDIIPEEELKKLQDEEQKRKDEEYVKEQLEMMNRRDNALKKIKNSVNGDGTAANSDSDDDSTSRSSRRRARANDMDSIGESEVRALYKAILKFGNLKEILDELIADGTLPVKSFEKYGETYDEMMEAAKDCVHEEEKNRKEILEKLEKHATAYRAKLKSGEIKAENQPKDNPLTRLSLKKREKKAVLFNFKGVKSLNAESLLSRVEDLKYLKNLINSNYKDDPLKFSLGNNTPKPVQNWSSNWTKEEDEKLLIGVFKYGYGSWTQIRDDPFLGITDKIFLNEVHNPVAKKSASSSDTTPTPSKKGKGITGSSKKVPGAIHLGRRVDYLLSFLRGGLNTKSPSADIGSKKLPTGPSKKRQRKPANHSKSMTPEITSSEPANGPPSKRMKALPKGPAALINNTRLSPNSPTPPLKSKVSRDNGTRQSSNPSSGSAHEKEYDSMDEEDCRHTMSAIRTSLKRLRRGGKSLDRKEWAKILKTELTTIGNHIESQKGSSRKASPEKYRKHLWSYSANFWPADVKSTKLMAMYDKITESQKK

Sequence of Protein translocase subunit SecA (Escherichia coli (strain K12)) (P10408 whole entry): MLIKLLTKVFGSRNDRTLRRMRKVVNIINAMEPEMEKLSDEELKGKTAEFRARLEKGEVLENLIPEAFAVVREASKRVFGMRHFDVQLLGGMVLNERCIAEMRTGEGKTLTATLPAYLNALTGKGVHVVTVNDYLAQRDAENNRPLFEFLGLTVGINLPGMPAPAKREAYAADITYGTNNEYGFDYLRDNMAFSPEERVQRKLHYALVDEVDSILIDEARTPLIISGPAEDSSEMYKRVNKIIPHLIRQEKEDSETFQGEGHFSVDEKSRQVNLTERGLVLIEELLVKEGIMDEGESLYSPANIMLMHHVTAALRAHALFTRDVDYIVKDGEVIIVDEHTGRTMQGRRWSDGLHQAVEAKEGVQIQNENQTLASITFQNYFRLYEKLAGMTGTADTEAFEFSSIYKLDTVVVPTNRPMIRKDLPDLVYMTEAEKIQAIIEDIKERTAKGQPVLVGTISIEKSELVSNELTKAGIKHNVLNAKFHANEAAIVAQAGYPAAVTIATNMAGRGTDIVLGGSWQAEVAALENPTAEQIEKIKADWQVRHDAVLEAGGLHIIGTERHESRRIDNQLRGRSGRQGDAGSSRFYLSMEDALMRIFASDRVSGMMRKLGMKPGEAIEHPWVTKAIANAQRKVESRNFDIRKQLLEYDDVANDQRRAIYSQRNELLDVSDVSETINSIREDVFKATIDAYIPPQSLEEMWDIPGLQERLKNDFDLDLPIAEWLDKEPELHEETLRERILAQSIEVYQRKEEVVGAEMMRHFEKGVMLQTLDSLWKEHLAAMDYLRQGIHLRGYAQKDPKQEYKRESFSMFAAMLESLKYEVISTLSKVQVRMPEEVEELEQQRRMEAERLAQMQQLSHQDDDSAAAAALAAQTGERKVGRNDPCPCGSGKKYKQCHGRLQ

Row | SMILES | Percent Effect [1] | Percent Effect [2] | Percent Effect [3] | Percent Effect [4] | Percent Effect (Trypanosoma cruzi) | Percent Effect [5] | Percent Effect [6] | Percent Effect (Homo sapiens) | Percent Effect [7] | Percent Effect [8] | Percent Effect [9]
1 | CC(C)c1noc(C(C)N2CCN(Cc3ccco3)CC2)n1 (configuration not stated) | -1.82% | -7.89% | -0.515% | 3.05% | 7.19% | -3.24% | 2.45% | -1.85% | 1.48% | 1.24% | 0.33%
2 | CCn1ccnc1CN1CCN(CCC(=O)NC(C)(C)C)CC1C (configuration not stated) | -2.88% | 8.11% | -0.327% | 5.56% | 3.71% | 10% | 5.16% | 5.99% | 10.9% | 15.8% | -3.56%
3 | CN(C)C(=O)N1CCc2c(nnn2C)C1COCc1ccccc1 (configuration not stated) | -4.49% | 21.3% | -8.1% | -0.726% | 5.21% | -42.1% | 13.7% | -0.202% | 7.29% | 27.5% | -6.92%
4 | CSCc1cccc(S(=O)(=O)N2CCSCC2)c1 | -2.31% | -1.33% | 0.956% | 1.81% | -4.91% | -4.05% | 8.87% | 4.39% | -16.9% | -2.56% | -9.22%
5 | Cc1nn(C)cc1C(=O)N1C[C@H]2CC[C@@H]1CN(S(=O)(=O)N(C)C)C2 | -0.765% | 5.33% | -1.08% | 4.66% | -8.08% | 2.6% | 20.2% | 13.3% | 0.546% | 1.24% | -6.02%
6 | O=C(c1n[nH]c(=O)c2ccccc12)N1CCCCC1c1ccn[nH]1 (configuration not stated) | -1.96% | 1.35% | 14.9% | -7.74% | -5.53% | -8.12% | 1.72% | 0.863% | 4.3% | 6.49% | -5.69%
7 | Cc1ccc(-c2nc(CN3CCc4nn(C)c(=O)cc4C3)no2)cc1 | -1.55% | -24.3% | 7.36% | -4.73% | 5.75% | 2.81% | -12.8% | 2.86% | -0.493% | -1.24% | -4.17%
8 | CC(C)c1nc2n(n1)CC(NCc1nnc(C(C)C)o1)CC2 (configuration not stated) | -2.44% | 13.5% | 139% | 8.12% | 7.08% | -4.81% | 5.41% | 10.9% | 6.4% | 18.5% | -8.46%
9 | CC1CCCN(Cc2c(C3CCOCC3)[nH]c3ncccc23)C1 (configuration not stated) | -2.15% | 25.7% | 4.08% | -6.47% | 0.198% | -6.26% | 14.3% | 11% | 2.15% | 11.7% | -12%
10 | CCn1c(C)nnc1CN(C)C1CCN(CCc2ccncc2)C1 (configuration not stated) | -2.2% | 20.8% | -0.899% | 1.88% | 1.47% | -3.16% | 9.62% | 13.3% | 11.4% | 30.6% | -19.1%
11 | CC(=O)N1C[C@H](NC(=O)c2cscn2)[C@@H]2OCCC[C@@H]21 | -1.76% | 10.8% | 2.39% | -9.14% | -5.38% | 7.33% | 23.2% | -9.35% | -1.08% | 10.3% | -0.517%
12 | Cc1cc(C)cc(NS(=O)(=O)c2cc3c(c(C(=O)O)c2)OCCO3)c1 | -4.74% | 6.33% | -7.57% | 3.67% | 0.308% | -5.38% | 15.4% | 2.08% | -10.4% | -5.06% | -26.1%
13 | CN(C)C(=O)N1CCN(Cc2cnn(C)c2)CC2(CNC(=O)C2)C1 (configuration not stated) | -2.48% | 0% | 2.36% | 11.3% | -3.03% | -2.87% | 17% | 3.58% | 4.32% | 2.56% | 3.46%
14 | Cc1ccoc1C(=O)N1CC[C@H]2OCC[C@@]2(COCc2ccncc2)C1 | -0.155% | 15.6% | 3.21% | 3.48% | 2.07% | 7.1% | 17.2% | 23.7% | 7.41% | 16.7% | -9.72%
15 | CNc1cncc(C2CCCN2C(=O)c2ccc3oc(=O)n(C)c3c2)n1 (configuration not stated) | -2.39% | 14.9% | 8.4% | -7.77% | 3.36% | 0.696% | 9.36% | -8.91% | 5.38% | 3.9% | -16.2%
16 | CC(C)n1c(=O)nc2n1C(=O)N(c1ccccc1)C2 | -3.47% | 18.4% | -0.93% | -3.33% | 0.682% | -4.73% | 14.7% | -2.62% | 6.38% | 18.2% | -9.74%
17 | O=C([C@@H]1COC[C@H]2CN(C3CCOCC3)C[C@H]21)N1CCCCO1 | 0.287% | 13.3% | -0.78% | -8.11% | 0.386% | -46.4% | 6.67% | 7.44% | 2.08% | 20% | -6.62%
18 | CC(C)COC(C)C(=O)N1CCN(S(C)(=O)=O)CC1 (configuration not stated) | -3.12% | 8.22% | -1.38% | 2.29% | 3.53% | 1.36% | 8.34% | -1.94% | 4.3% | 20% | -4.42%
19 | CC(COc1ccc(F)cc1F)NC(=O)NCCN1CCOCC1 (configuration not stated) | -3.66% | 10.5% | 7.15% | -1.15% | 4.77% | -5.92% | 16% | -26.7% | 1.06% | 13% | -2.74%
20 | Cc1ccccc1Cc1cnc(NC(=O)C2CNC(=O)N2)s1 (configuration not stated) | -3.2% | 3.8% | -1.9% | 0.365% | 2.36% | -4.95% | 13.7% | 22.3% | 2.08% | 15.2% | -23.7%
21 | O=S1(=O)C[C@@H]2[C@H](C1)N(Cc1cc(Cl)cc(Cl)c1)CCN2CC1CC1 | -4.25% | 8% | -0.723% | -1.32% | -2.24% | 1.56% | 12% | 22.5% | 2.73% | 11.1% | -6.73%
22 | CCN1C(=O)C2(CCOCC2)c2cc(NC(=O)c3ccco3)ccc21 | -4.08% | 18.2% | -1.2% | 14.7% | 3.64% | -11% | 9.98% | 14.7% | 5.38% | 11.1% | 3.7%
